In all, about 5,500 compounds went through this assay and about 2,000 (36%) were called active. About 18% were inconclusive and are not listed. Rule as the data show it: active = normalized growth mostly below about 0.91 (no sharp cut-off); inconclusive = no clear call, values can overlap the other calls; inactive = mostly above about 0.92. The list shows a part of the results.
Assay: chemical genetic growth profiling, strain panel (AID 1159580);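 also: tested at 20 µM; growth read once vehicle control cultures reached saturation at 30 °C; 1 = growth at the plate median or of vehicle wells; lower values mean less growth of the strain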
Conditions: growth OD

Measured: normalized growth

O=C(O)c1cc(=O)c2c(OCC(O)COc3cccc4oc(C(=O)O)cc(=O)c34)cccc2o1
inactive: S. cerevisiae deletion strains, locus YKL009W, strain mrt4, hits give low values 1.01 | S. cerevisiae deletion strains, locus YKL068W, hits give low values 1.01 | S. cerevisiae deletion strains, locus YKL085W, strain MDH1 (second series), hits give low values 1.03 | S. cerevisiae deletion strains, locus YKL085W, strain MDH1, hits give low values 1.03 | S. cerevisiae deletion strains, locus YKL160W, strain elf1, hits give low values 0.972 | S. cerevisiae deletion strains, locus YKL190W, strain CNB1, hits give low values 1 | S. cerevisiae deletion strains, locus YKR001C, strain vps1, hits give low values 1.02 | S. cerevisiae deletion strains, locus YKR026C, strain gcn3, hits give low values 0.968 | S. cerevisiae deletion strains, locus YKR091W, strain srl3, hits give low values 0.983 | S. cerevisiae deletion strains, locus YLL001W, strain dnm1, hits give low values 0.935 | S. cerevisiae deletion strains, locus YLL026W, hits give low values 0.991 | S. cerevisiae deletion strains, locus YLL041C, strain sdh2, hits give low values 0.973 | S. cerevisiae deletion strains, locus YLR027C, strain aat2, hits give low values 0.983 | S. cerevisiae deletion strains, locus YLR039C, strain RIC1, hits give low values 1 | S. cerevisiae deletion strains, locus YLR058C, strain SHM2, hits give low values 1.01 | S. cerevisiae deletion strains, locus YLR102C, strain apc9, hits give low values 1.02 | S. cerevisiae deletion strains, locus YLR113W, strain HOG1, hits give low values 0.998 | S. cerevisiae deletion strains, locus YLR221C, strain rsa3, hits give low values 1.02 | S. cerevisiae deletion strains, locus YLR258W, strain gsy2, hits give low values 0.983 | S. cerevisiae deletion strains, locus YLR262C, strain YPT6 (second series), hits give low values 0.933 | S. cerevisiae deletion strains, locus YLR262C, strain YPT6, hits give low values 1.05 | S. cerevisiae deletion strains, locus YLR268W, strain sec22, hits give low values 1.04 | S. cerevisiae deletion strains, locus YLR320W, strain mms22, hits give low values 0.985 | S. cerevisiae deletion strains, locus YLR330W, strain CHS5, hits give low values 1.01 | S. cerevisiae deletion strains, locus YLR342W, strain FKS1 (second series), hits give low values 1.01 | S. cerevisiae deletion strains, locus YLR342W, strain FKS1, hits give low values 0.95 | S. cerevisiae deletion strains, locus YLR357W, strain rsc2, hits give low values 1.01 | S. cerevisiae deletion strains, locus YLR370C, strain arc18, hits give low values 0.974 | S. cerevisiae deletion strains, locus YLR371W, strain rom2, hits give low values 1.02 | S. cerevisiae deletion strains, locus YLR384C, strain iki3, hits give low values 0.961 | S. cerevisiae deletion strains, locus YLR418C, strain cdc73, hits give low values 1.02 | S. cerevisiae deletion strains, locus YML016C, strain PPZ1, hits give low values 1.01 | S. cerevisiae deletion strains, locus YML032C, strain rad52, hits give low values 1.02 | S. cerevisiae deletion strains, locus YML120C, strain ndi1, hits give low values 0.966 | S. cerevisiae deletion strains, locus YML124C, strain tub3, hits give low values 1.01 | S. cerevisiae deletion strains, locus YMR058W, strain fet3, hits give low values 0.967 | S. cerevisiae deletion strains, locus YMR078C, strain ctf18, hits give low values 1.04 | S. cerevisiae deletion strains, locus YMR125W, strain sto1, hits give low values 0.99 | S. cerevisiae deletion strains, locus YMR129W, hits give low values 0.975 | S. cerevisiae deletion strains, locus YMR205C, strain PFK2, hits give low values 0.982 | S. cerevisiae deletion strains, locus YMR223W, strain ubp8, hits give low values 1.03 | S. cerevisiae deletion strains, locus YMR231W, strain pep5, hits give low values 0.971 | S. cerevisiae deletion strains, locus YMR307W, strain GAS1, hits give low values 1.09 | S. cerevisiae deletion strains, locus YNL067W, strain RPL9B, hits give low values 1.01 | S. cerevisiae deletion strains, locus YNL071W, strain lat1, hits give low values 0.989 | S. cerevisiae deletion strains, locus YNL128W, strain TEP1, hits give low values 1.02 | S. cerevisiae deletion strains, locus YNL183C, strain NPR1, hits give low values 0.952 | S. cerevisiae deletion strains, locus YNL209W, strain ssb2, hits give low values 1.01 | S. cerevisiae deletion strains, locus YNL233W, strain BNI4, hits give low values 1.02 | S. cerevisiae deletion strains, locus YNL248C, strain rpa49, hits give low values 1 | S. cerevisiae deletion strains, locus YNL250W, strain rad50, hits give low values 1.07 | S. cerevisiae deletion strains, locus YNL271C, strain bni1, hits give low values 1.03 | S. cerevisiae deletion strains, locus YNL298W, strain CLA4, hits give low values 1.01 | S. cerevisiae deletion strains, locus YNL307C, strain MCK1, hits give low values 1.02 | S. cerevisiae deletion strains, locus YNL322C, strain KRE1 (second series), hits give low values 0.953 | S. cerevisiae deletion strains, locus YNL322C, strain KRE1, hits give low values 1.01 | S. cerevisiae deletion strains, locus YNR049C, strain mso1, hits give low values 0.967 | S. cerevisiae deletion strains, locus YNR052C, strain pop2, hits give low values 1.01 | S. cerevisiae deletion strains, locus YOL006C, strain TOP1, hits give low values 1.01 | S. cerevisiae deletion strains, locus YOL012C, strain htz1 0.937 | S. cerevisiae deletion strains, locus YOL147C, strain pex11, hits give low values 1.03 | S. cerevisiae deletion strains, locus YOR001W, strain rrp6, hits give low values 0.936 | S. cerevisiae deletion strains, locus YOR061W, strain CKA2, hits give low values 1.01 | S. cerevisiae deletion strains, locus YOR069W, strain VPS5, hits give low values 1.01 | S. cerevisiae deletion strains, locus YOR070C, strain gyp1, hits give low values 0.987 | S. cerevisiae deletion strains, locus YOR080W, strain dia2, hits give low values 0.968 | S. cerevisiae deletion strains, locus YOR083W, strain WHI5, hits give low values 0.961 | S. cerevisiae deletion strains, locus YOR106W, strain vam3, hits give low values 0.957 | S. cerevisiae deletion strains, locus YOR136W, strain idh2, hits give low values 1.03 | S. cerevisiae deletion strains, locus YOR144C, strain elg1, hits give low values 1.02 | S. cerevisiae deletion strains, locus YOR184W, strain ser1, hits give low values 1.03 | S. cerevisiae deletion strains, locus YOR231W, strain MKK1, hits give low values 1 | S. cerevisiae deletion strains, locus YOR265W, strain rbl2, hits give low values 0.984 | S. cerevisiae deletion strains, locus YOR270C, strain vph1, hits give low values 0.946 | S. cerevisiae deletion strains, locus YOR290C, strain snf2, hits give low values 1.02 | S. cerevisiae deletion strains, locus YOR316C, strain cot1, hits give low values 1.03 | S. cerevisiae deletion strains, locus YPL051W, strain arl3, hits give low values 0.99 | S. cerevisiae deletion strains, locus YPL055C, strain LGE1, hits give low values 1.01 | S. cerevisiae deletion strains, locus YPL078C, strain atp4, hits give low values 0.933 | S. cerevisiae deletion strains, locus YPL106C, strain sse1, hits give low values 1 | S. cerevisiae deletion strains, locus YPL240C, strain hsp82, hits give low values 1 | S. cerevisiae deletion strains, locus YPL241C, strain CIN2, hits give low values 1.01 | S. cerevisiae deletion strains, locus YPL256C, strain CLN2, hits give low values 1 | S. cerevisiae deletion strains, locus YPR119W, strain clb2, hits give low values 1.03 | S. cerevisiae deletion strains, locus YPR141C, strain kar3, hits give low values 1.03 | S. cerevisiae deletion strains, locus YPR163C, strain tif3, hits give low values 1.02 | S. cerevisiae deletion strains, locus YPR167C, strain met16, hits give low values 1.03 | S. cerevisiae deletion strains, strain wtn01, hits give low values 0.999 | S. cerevisiae strains, strain wild type, hits give low values 1.01
